This is part of a sample that, as a whole, favours compounds with a hit. Of some 83,000 tested, about 20% had one in any assay.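 The test compound was applied at a single concentration to cells in 96-well plates for 48 hours, and percent growth was recorded.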 Unmarked numbers belong to inactive results. Activity calls are given as the source filed them. How the source made its calls: active means growth percent below 10; inactive means the rest.

From PubChem BioAssay (NCI) come the findings set out here.

In this assay the test system is HL-60(TB) leukemia. The assay can be described thus: NCI-60 one-dose screen, 48 h (100 = growth as untreated, 0 = no growth, -100 = all killed). The conditions noted are these: 10 µM unless noted.
`COc1ccc(C(=O)C(C#N)c2cc(OC)c(OC)c(OC)c2)cc1` (stereo not given): the growth was 96%.

Consider `C/C(=C\c1ccc(OCC(=O)O)c(Cl)c1Cl)[N+](=O)[O-]`, for which the growth is 79.8%.

Regarding `CSC(=N\N=C\c1ccc(N(C)C)cc1)/N=C/N(C)C`, the growth is 105%.

Turning to `COc1cccc(-c2nc3sccn3c2-c2ccnc(NCCCNS(=O)(=O)c3ccc(F)cc3)n2)c1`, the growth is 12.1%.

With `CCCCC1=c2c([nH]c3ccc(OC)cc23)=NC2C=CC=NC12` (stereo not given), the growth was 80.5%.

As to `Nc1ccccc1-c1n[nH]c(=O)[nH]c1=O`, the growth was 105%.

Take `Oc1ccc(CCl)c2cccnc12`: the growth was 81%.

With `CCOc1cc(-c2ccc[nH]2)[nH]c1/C=C1\N=C(C)C(C(=O)OC)=C1C`, the growth is -42.7% (active).

As to `O=C1C2(c3ccccc3)C(c3ccccc3)=C(c3ccccc3)C1(c1ccccc1)C1CC=CC12` (stereo not given), the growth was 76.3%.

Regarding `CCCCCCCC/C=C/CCCCCCCC1=NCC[N+]1(CCO)CCO`, the growth was 31.7%.

Consider `O=C(NCCCCO)c1cncnc1Nc1ccc2c(ccn2Cc2cccc(F)c2)c1`, for which the growth is 100%.

As to `COc1cccc(/C=C2/C(=O)N(Cc3ccco3)SC2=S)c1OC`, the growth is 94.5%.

As for `O=CNc1cc(Cl)cc(Cl)c1`, the growth is 93.2%.

In the case of `CCN(CC)CCNC(=O)n1cc(-c2ccncc2)c(-c2ccc(Cl)c(OC)c2)n1`, the growth is 95.9%.

As to `CCCN(CCC)CCC(O)c1cc2c(c3ccccc13)CCCC2` (stereo not given), the growth is 113%.

Take `CN(Cc1ccccc1)Cc1ccccc1`: the growth is 93.4%.

Take `Cc1cc(=O)oc2cc(OC(=O)N3CCN(C)CC3)ccc12`: the growth was 106%.

As to `CC1(C)OCC2OC3(C(=O)O)OC(C)(C)OC3C2O1` (stereo not given), the growth was 98.2%.

For the compound `OCCNc1nc(NCCO)nc(Nc2ccc(C3=NN(c4cc(Cl)cc(Cl)c4)C(c4ccc(C(F)(F)F)cc4)C3)cc2)n1` (stereo not given), the growth is 16.7%.

As to `COc1cc(/C=N/Nc2nc(-c3ccc(F)cc3)c(C#N)c(N3CCOCC3)n2)ccc1O`, the growth is 72.5%.

For the compound `C=CCc1c2c(c(OC)c3ccoc13)C(=O)/C(=C/c1ccccc1OC)O2`, the growth was 68.8%.

In the case of `O=C(O)CCC(NC(=O)OCc1ccccc1)C(=O)O` (stereo not given), the growth was 108%.

Regarding `N=c1nc(N)ncn1-c1ccccc1`, the growth is 110%.

Turning to `CCOC(=O)c1c(C)n(-c2ccc(Cl)cc2)c2ccc(OC(=O)/C=C/c3ccccc3)cc12`, the growth was 57.1%.

Turning to `CC1(C)CC[C@]2(CO)CC[C@]3(C)C(=CC[C@@H]4[C@@]5(C)CCNCC(C)(C)[C@@H]5CC[C@]43C)[C@@H]2C1`, the growth is 23.5%.

`CCCNC(=O)Oc1ccc(/C(=C(\C)c2ccccc2)c2ccc(OCCCN(C)C)cc2)cc1`: the growth was 65.3%.

For the compound `NC(=O)CN1CCN(c2ccccc2Cl)CC1`, the growth was 92.4%.

For the compound `CCCCNCC(O)c1cc(-c2ccc(C(F)(F)F)cc2)nc(-c2ccc(C(F)(F)F)cc2)c1` (stereo not given), the growth is -49.2% (active).

For `CC/C(=C(/c1ccc(Cl)cc1)c1ccc(OCCN(C)C)cc1)c1ccc(Cl)cc1`, the growth was 64.9%.

With `Cc1ccc(C2(C)NC(=O)N(CC(=O)Nc3cccc(C)c3)C2=O)cc1` (stereo not given), the growth is 103%.

On to `COc1cc(NS(C)(=O)=O)ccc1Nc1c2ccc(Cl)cc2nc2c(OC)cccc12`, for which the growth was -30.1% (active).

Regarding `C[C@]12CCc3c(ccc4cc(O)ccc34)[C@@H]1C[C@H](O)[C@@H]2O`, the growth was 132%.

On to `CCCOC(=O)Nc1nc2ccc(SCC(C)C)cc2s1`, for which the growth was 15.9%.

Turning to `N#Cc1c(Cl)nc(SCC2CO2)nc1-c1ccccc1` (stereo not given), the growth was 105%.

For the compound `CCC(C)(O)Cc1ccc(Cl)cc1` (stereo not given), the growth is 96%.

As for `CCn1cc(CNc2ccc(C(=O)Nc3cc4cc(OC)c(OC)cc4c(C)n3)cc2)c(C)n1`, the growth is 0.232% (active).

`COc1cc(-c2nc(SC(C)C)nc(Nc3ccccc3C)c2C#N)cc(OC)c1OC`: the growth was 103%.

Turning to `O=C(CNC(=O)c1cccc2ccccc12)Nc1ccccc1Oc1ccc(O)cc1`, the growth was -13.9% [5 µM] (active).

In the case of `COc1ccc(/C=N/Nc2cc(=O)[nH]c3ccc(C)cc23)cc1`, the growth was 94.2%.

As for `O=C(/C=C/C(Cl)(Cl)Cl)Nc1ccc(Cl)cc1`, the growth is 34.5%.
